Test results taken from PubChem BioAssay (NCATS).
Results filed as inconclusive are left out. The source made the active and inactive calls. Calls come from the whole dose curve; as a rule, active = well fitted inhibition curve with a large enough effect; inconclusive = small, poorly fitted or top-dose-only effect, or effect the other way; inactive = flat fitted curve, though single readings scatter.

Experiment: qHTS for Inhibitors of Plasmodium falciparum (CP250) proliferation (AID 504320)
Details: P. falciparum CP250 in erythrocytes, SYBR Green DNA, 72 h; series mostly up to 6.7 µM
From the text: Plasmodium falciparum is a virulent malarial parasite that kills 1-2 million people worldwide each year. Malaria not only inflicts tremendous suffering and morbidity on the human population, but has dramatically influenced the course of civilization with profound sociological and economic implications (Shah, S. 2010). Transmitted by mosquitoes, the sporozoite form of the parasite enters the blood stream to infect hepatocytes, where they become merozoites that infect red blood cells (erythrocytes). Within erythrocytes, merozoites begin a […] cycle of growth and division, after which the parasite is released to infect new red blood cells. Gametocytes, which form within erythrocytes as well, circulate in the bloodstream and are ingested by the mosquito, thereby completing the life cycle (see CDC website). To profile malarial lines for differential chemical responses and to identify inhibitors of malarial growth, an assay that measures P. falciparum growth and replication within erythrocytes was employed. This assay uses a DNA binding fluorescent dye (SYBR Green) to detect parasite DNA following cell lysis. Because mature erythrocytes lack DNA, only Plasmodium-derived DNA is detected. The P. falciparum line cp250, derived from a malarial isolate from Cambodia, (Mu, J., et al. 2010) was added to the panel of lines, Dd2, HB3, 7G8 and GB4 in this study. Laboratory of Assay Development and Screening Technology [ADST] and NIH Chemical Genomics Center [NCGC] Boston University, Chemistry Department, Center for Chemical Methodology and Library Development [CMLD-BU] NIH National Institute of Allergy and Infectious Diseases [NIAID]
ADST Assay Protocol Summary: The 1536-well SYBR Green viability assay was based on the method of Bennett et al (2004) and described previously in 1536-well format (Yuan J., et al. 2009). For screening 3 ul culture medium was dispensed into 1536 well black clear bottom plates (Aurora Biotechnologies) using a Multidrop Combi (Thermo Fisher Scientific Inc.), 23 nL compounds in DMSO were added by a pin transfer (Cleveland, P.H. and Koutz, P.J, 2005) using a pin tool-based delivery system (Kalypsys), and 5 ul of erythrocytes infected with P. falciparum one of five lines (cp250, Dd2, HB3, 7G8 or GB4, 0.3% parasitemia, 2.5% hematocrit final concentration) were added. The plates were incubated at 37C in a humidified incubator in 5% CO2 for 72 h, and 2 ul lysis buffer (20 mM Tris HCl, 10 mM EDTA, 0.16% saponin, 1.6% triton X, 10X SYBR Green I (supplied as 10,000X final concentration by Invitrogen) was added to each well. The plates were mixed for 25 sec with gentle shaking and incubated overnight at room temperature in the dark. The following morning, fluorescence intensity at 485(14) nm excitation and 535(25) nm emission wavelengths was measured on an EnVision (Perkin Elmer) plate reader. Plate reads were normalized relative to the control inhibitor (0.29 uM artemisinin) and vehicle (DMSO) wells present on each plate and then corrected by an algorithm using vehicle-only control plates at the beginning and end of the compound plate stack. References Shah, S. (2010). The Fever: how malaria has ruled humankind for 500,000 years. New York, Sarah Crichton Books. CDC web site, http://www.cdc.gov/malaria/about/biology/index.html Mu, J., Myers, R.A., Jiang, H., Liu, S., Ricklefs, S., Waisberg, M., Chotivanich, K., Wilairatana, P., Krudsood, S., White, N.J., et Plasmodium falciparum genome-wide scans for positive selection, recombination hot spots and resistance to antimalarial drugs Nature Genetics 2010, 42, pp 268-271 Bennett TN, Paguio, M., Gligorijevic, B., Seudieu, C., Kosar, A. D., Davidson, E., and Roepe, P. D. Novel, rapid, and inexpensive cell-based quantification of antimalarial drug efficacy Antimicrobial Agents Chemother. 2004, 48(5): pp 1807-10 Yuan J, Johnson RL, Huang RL, Wichterman J, Jiang HY, Hayton K, Fidock DA, Wellems TE, Inglese J, Austin CP, Su XZ. […]
Potency is the fitted concentration of half-maximal effect.

Potency, active:
C[C@@H]1CC[C@H]2C(=O)O[C@@H](COc3ccc(C(C)(C)C)cc3)CN2[C@@H]1c1ccc(Br)cc1 1.51 µM

Potency, inactive:
C#CCN1C(=O)[C@]2(OCCC=C[C@H]2C)c2c(Br)cccc21
O[C@H](CC#CCOc1ccccc1)COCc1ccccc1
O=C1C2=C(C(=O)c3ccccc31)[C@H]1O[C@](c3ccsc3)(Cc3c1ccc1ccccc31)O2
COC(=O)N1C(c2ccccc2)=Cc2ccccc2C1CC(C)=O (stereo not given)
C=C(C#Cc1ccc(OC)cc1)CCN1C=C(C(=O)OCC)C(c2ccccc2)NC1=O (stereo not given)
CC=Cc1cc2ccccc2c2c(C(=O)OC)c(C(=O)OC)c(C(=O)OC(C)(C)C)n12
C=CCOC(=O)C(C(=O)CC)[C@@H](NC(=O)OC)c1ccc(F)cc1 (stereo not given in full)
COC(=O)N[C@H](C(C(=O)OC)=C(C)NCc1ccccc1)c1ccco1
COC(=O)[C@H](COC(C)(C)C)NC(=O)O[C@@H]1C(=O)c2cc(Br)ccc2O[C@H]1c1ccc2c(c1)OCO2
C=C(CCN1C=C(C(C)=O)C(c2ccccc2)NC1=O)c1ccc(OC)cc1 (stereo not given)
CCOC(=O)OC[C@H]1O[C@H](c2cc(C)cc(C)c2)C=C[C@H]1OC(=O)OCC
COc1ccc(COC(=O)NN=C2C[C@@H](O)[C@@H](O)[C@@H]3[C@H]4C(=O)N([C@@H](C)c5ccccc5)C(=O)[C@@H]4CC[C@H]23)cc1
CC[C@H](C)[C@@H](NC(=O)O[C@H]1C(=O)c2cc(OC)ccc2O[C@@H]1c1ccc(OC)c(Br)c1)C(=O)OC
CC(=O)OC[C@H]1O[C@@H](ON=C2C[C@@H](O)[C@@H](O)[C@@H]3[C@H]4C(=O)N(Cc5ccccc5)C(=O)[C@@H]4CC[C@@H]23)[C@H](OC(C)=O)[C@@H](OC(C)=O)[C@H]1OC(C)=O
COC(=O)N[C@H](C[N+](=O)[O-])c1cccc(C)c1
COc1ccc(O[C@H]2C=C[C@@H](c3ccccc3)O[C@H]2COC(=O)CCC(C)=NO[C@@H](C)c2cc(-c3c(C)cc(C)cc3C)no2)cc1
COC(=O)CC1c2ccccc2C(Cc2ccc(OC)cc2)=C(C)N1C(=O)OC (stereo not given)
C#CCCOC(=O)N1C2=NC(C(=O)OC)=C(C(=O)OC)[C@@H]3Nc4ccccc4[C@]23C[C@H]1C(=O)OC
C[C@@H]1CC[C@H]2C(=O)O[C@@H](Cc3ccccc3)CN2[C@@H]1c1ccc(Br)cc1
C=CCN1c2ccccc2[C@]23C[C@@H](C(=O)OC)N(C(=O)OCC)C2=NC(C(=O)OC)=C(C(=O)OC)[C@H]13
COC1=C[C@H](C(=O)NCCNC(C)=O)[C@H](C)[C@@H](c2ccccc2)CC1=O
C=CCOC(=O)N[C@@H](CCc1ccccc1)C(C(C)=O)C(C)=O
CCCC[C@]12Cc3cc(C#N)ccc3[C@H](O1)c1c(c3cc(F)ccc3oc1=O)O2
COC(=O)C1(C(=O)OC)C[C@@H]2CON=C2[C@@H]1c1ccccc1
CCCC[C@]12Cc3cc(OC)c(OC)cc3[C@H](O1)C1=C(CC3(CCCCC3)OC1=O)O2
COC(=O)CC=C[C@@H](C)[C@H](NC(=O)OC)c1ccccc1Br
O=C1CCCC=C1C(O)CCOCc1ccccc1 (stereo not given)
C[C@@H]1CC2=CCCC2[C@]2(O1)C(=O)Nc1cccc(Br)c12 (stereo not given in full)
COc1cc(C(NC(=O)C(F)(F)F)c2cc3ccccc3o2)cc(OC)c1OC (stereo not given)
COC(=O)CC=C[C@@H](C)[C@H](NC(=O)OCC(Cl)(Cl)Cl)c1cccc(OC)c1
COC(=O)CC=C1c2ccc(F)cc2[C@@H](OC)[C@@H]1C
COC(=O)N[C@@H](c1ccc(Cl)cc1)C(C(C)=O)C(=O)OC (stereo not given in full)
C=CC[C@@H]1C=CC(ON=C(C)CCC(=O)OC[C@H]2O[C@H](C#Cc3ccccc3)C=C[C@H]2Oc2ccc(C)cc2)[C@H](CO)O1 (stereo not given in full)
CC1(O)C(=O)C=C2C=C(CCCCOCc3ccccc3)OC=C2C1=O (stereo not given)
C=C(C)C(O)C=Cc1ccccc1OC (stereo not given)
COCCN1C(=O)NC(CCc2ccccc2)C(C(C)=O)=C1C (stereo not given)
COCCN1C(=O)N[C@@H](CCc2ccccc2)[C@@H](C(=O)OC)[C@H]1C
C[C@@H]1C=CCC(=O)OC[C@H](C)C(=O)OC[C@H]2O[C@H]1C=C[C@H]2O
C#CCN1C(=O)C2(CC(C)=C[C@@H](C)O2)c2c(Br)cccc21 (stereo not given in full)
